Reference: the supplement of paper PMC10849652
The full data set covers some 7,900 targets. This sample favours those with a hit. About 0.6% of all pairs of compound and target were hits. Unmarked numbers belong to inactive results.

What was measured:
Test in all cases: log2 fold change, soluble protein after heating vs DMSO (PISA); higher = thermal stabilisation; K562 cells, 10 uM, 30 min; active = over 0.2 and 3.5 SD of the protein, either way, in both replicates (recomputed)
[1] = compound: CC[C@@H]1C(=O)N(C)c2cnc(Nc3ccc(C(=O)NC4CCN(C)CC4)cc3OC)nc2N1C1CCCC1
Procedure, shortened: (§1)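 K562 cells at 2×10^6 cells/mL were treated with 10 μM compound for 30 min. Aliquots were heated for 3 min across 48°C-58°C, pooled, and extracted in PBS with 0.5% NP-40 at 4°C; soluble protein was the supernatant after 21,000xg for 90 min. Soluble protein was quantified by TMTpro 16plex LC-MS/MS with channel sums equalised, and reported as log2 fold change in thermal stability against DMSO controls, with values from duplicates.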

volasertib = compound: CC[C@@H]1C(=O)N(C)c2cnc(Nc3ccc(C(=O)N[C@H]4CC[C@H](N5CCN(CC6CC6)CC5)CC4)cc3OC)nc2N1C(C)C [volasertib]
Procedure, shortened: as §1

[2] = compound: CC[C@H](C)N1C=C(C2=C(C=C(C=C21)C3=CN=C(C=C3)N4CCNCC4)C(=O)NCC5=C(C=C(NC5=O)C)C)C
Procedure, shortened: as §1

epoxomicin = compound: CC[C@H](C)[C@@H](C(=O)N[C@@H]([C@@H](C)O)C(=O)N[C@@H](CC(C)C)C(=O)[C@]1(CO1)C)NC(=O)[C@H]([C@@H](C)CC)N(C)C(=O)C [epoxomicin]
Procedure, shortened: as §1

[3] = compound: CCn1c(C(=O)N(C2CC2)C2CC2)cc2c3c(ncn3C)c(Nc3cc(C)n(C)n3)nc21
Procedure, shortened: as §1

[4] = compound: CCn1cc(-c2ccnc3[nH]c(-c4cccc(CN(C)C)c4)cc23)c(-c2ccc(NC(=O)N(C)C)cc2)n1
Procedure, shortened: as §1

[5] = compound: CN(C)CC(=O)Nc1ccc2[nH]c(=O)c3ccccc3c2c1
Procedure, shortened: as §1

rosiglitazone = compound: CN(CCOC1=CC=C(C=C1)C[C@H]2C(=O)NC(=O)S2)C3=CC=CC=N3 (racemic) [rosiglitazone]
Procedure, shortened: as §1

[6] = compound: CN1C2=C(C3=C1C(=O)N(N=C3)CC4=CC(=CC=C4)N)SC(=C2)S(=O)C
Procedure, shortened: as §1

[7] = compound: CN1CCC(CNc2ccc3ncc(-c4cccc(OC(F)(F)F)c4)n3n2)CC1
Procedure, shortened: as §1

saracatinib = compound: CN1CCN(CCOc2cc(OC3CCOCC3)c3c(Nc4c(Cl)ccc5c4OCO5)ncnc3c2)CC1 [saracatinib]
Procedure, shortened: as §1

sotrastaurin = compound: CN1CCN(c2nc(C3=C(c4c[nH]c5ccccc45)C(=O)NC3=O)c3ccccc3n2)CC1 [sotrastaurin]
Procedure, shortened: as §1

alvocidib = compound: CN1CC[C@H](c2c(O)cc(O)c3c(=O)cc(-c4ccccc4Cl)oc23)[C@H](O)C1 [alvocidib]
Procedure, shortened: as §1

Tubastatin A = compound: CN1CCc2c(c3ccccc3n2Cc2ccc(C(=O)NO)cc2)C1 [Tubastatin A]
Procedure, shortened: as §1

[8] = compound: CNC(=O)C1=CC=CC=C1NC2=NC(=NC=C2Cl)NC3=C(C=C(C=C3)N4CCOCC4)OC
Procedure, shortened: as §1

defactinib = compound: CNC(=O)c1ccc(Nc2ncc(C(F)(F)F)c(NCc3nccnc3N(C)S(C)(=O)=O)n2)cc1 [defactinib]
Procedure, shortened: as §1

rucaparib = compound: CNCc1ccc(-c2[nH]c3cc(F)cc4c3c2CCNC4=O)cc1 [rucaparib]
Procedure, shortened: as §1

[9] = compound: CNc1nc(-c2ccc3c(N)n[nH]c3c2)cc(N2C[C@@H](C(=O)NC3CCCCC3)CC[C@H]2C)n1
Procedure, shortened: as §1

encorafenib = compound: COC(=O)N[C@@H](C)CNc1nccc(-c2cn(C(C)C)nc2-c2cc(Cl)cc(NS(C)(=O)=O)c2F)n1 [encorafenib]
Procedure, shortened: as §1

[10] = compound: COC(=O)[C@H](CCSC)NC(=O)C1=C(C=C(C=C1)NC[C@H](CS)N)C2=CC=CC=C2
Procedure, shortened: as §1

UniProt Q6P3W2, sequence (Q6P3W2 whole entry, looked up): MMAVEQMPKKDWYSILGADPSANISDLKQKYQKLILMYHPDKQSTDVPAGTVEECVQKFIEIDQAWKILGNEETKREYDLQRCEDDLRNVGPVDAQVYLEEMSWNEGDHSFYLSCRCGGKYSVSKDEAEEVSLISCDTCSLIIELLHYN
UniProt Q8WYA6, sequence (Q8WYA6 whole entry, looked up): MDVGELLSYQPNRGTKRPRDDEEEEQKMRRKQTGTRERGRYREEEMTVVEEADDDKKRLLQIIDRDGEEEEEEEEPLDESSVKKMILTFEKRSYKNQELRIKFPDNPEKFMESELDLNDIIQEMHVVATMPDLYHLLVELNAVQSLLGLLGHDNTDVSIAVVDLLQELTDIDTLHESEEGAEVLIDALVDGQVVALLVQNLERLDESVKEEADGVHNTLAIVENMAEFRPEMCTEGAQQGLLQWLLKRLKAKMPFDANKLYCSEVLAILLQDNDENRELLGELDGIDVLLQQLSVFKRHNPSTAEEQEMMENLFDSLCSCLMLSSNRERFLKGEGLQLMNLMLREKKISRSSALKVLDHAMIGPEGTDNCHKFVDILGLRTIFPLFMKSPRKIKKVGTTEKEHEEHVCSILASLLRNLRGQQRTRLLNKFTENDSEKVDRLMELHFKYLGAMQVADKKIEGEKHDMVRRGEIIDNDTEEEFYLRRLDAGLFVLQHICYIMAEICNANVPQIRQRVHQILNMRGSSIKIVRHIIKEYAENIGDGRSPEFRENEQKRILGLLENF
UniProt Q96DF8, sequence (Q96DF8 whole entry, looked up): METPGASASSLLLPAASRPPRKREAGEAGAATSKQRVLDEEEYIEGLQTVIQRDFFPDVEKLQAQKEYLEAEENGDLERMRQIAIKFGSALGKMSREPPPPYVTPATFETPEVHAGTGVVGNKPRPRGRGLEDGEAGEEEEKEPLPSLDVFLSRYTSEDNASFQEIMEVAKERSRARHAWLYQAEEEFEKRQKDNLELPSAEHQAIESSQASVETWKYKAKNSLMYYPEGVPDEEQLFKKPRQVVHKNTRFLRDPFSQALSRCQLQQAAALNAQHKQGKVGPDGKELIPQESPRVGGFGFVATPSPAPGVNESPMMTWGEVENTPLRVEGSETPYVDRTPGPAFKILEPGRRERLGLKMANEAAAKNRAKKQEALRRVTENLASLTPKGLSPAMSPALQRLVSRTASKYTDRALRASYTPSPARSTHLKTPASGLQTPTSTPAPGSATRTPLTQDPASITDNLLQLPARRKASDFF
UniProt Q86UK5, sequence (Q86UK5 whole entry, looked up): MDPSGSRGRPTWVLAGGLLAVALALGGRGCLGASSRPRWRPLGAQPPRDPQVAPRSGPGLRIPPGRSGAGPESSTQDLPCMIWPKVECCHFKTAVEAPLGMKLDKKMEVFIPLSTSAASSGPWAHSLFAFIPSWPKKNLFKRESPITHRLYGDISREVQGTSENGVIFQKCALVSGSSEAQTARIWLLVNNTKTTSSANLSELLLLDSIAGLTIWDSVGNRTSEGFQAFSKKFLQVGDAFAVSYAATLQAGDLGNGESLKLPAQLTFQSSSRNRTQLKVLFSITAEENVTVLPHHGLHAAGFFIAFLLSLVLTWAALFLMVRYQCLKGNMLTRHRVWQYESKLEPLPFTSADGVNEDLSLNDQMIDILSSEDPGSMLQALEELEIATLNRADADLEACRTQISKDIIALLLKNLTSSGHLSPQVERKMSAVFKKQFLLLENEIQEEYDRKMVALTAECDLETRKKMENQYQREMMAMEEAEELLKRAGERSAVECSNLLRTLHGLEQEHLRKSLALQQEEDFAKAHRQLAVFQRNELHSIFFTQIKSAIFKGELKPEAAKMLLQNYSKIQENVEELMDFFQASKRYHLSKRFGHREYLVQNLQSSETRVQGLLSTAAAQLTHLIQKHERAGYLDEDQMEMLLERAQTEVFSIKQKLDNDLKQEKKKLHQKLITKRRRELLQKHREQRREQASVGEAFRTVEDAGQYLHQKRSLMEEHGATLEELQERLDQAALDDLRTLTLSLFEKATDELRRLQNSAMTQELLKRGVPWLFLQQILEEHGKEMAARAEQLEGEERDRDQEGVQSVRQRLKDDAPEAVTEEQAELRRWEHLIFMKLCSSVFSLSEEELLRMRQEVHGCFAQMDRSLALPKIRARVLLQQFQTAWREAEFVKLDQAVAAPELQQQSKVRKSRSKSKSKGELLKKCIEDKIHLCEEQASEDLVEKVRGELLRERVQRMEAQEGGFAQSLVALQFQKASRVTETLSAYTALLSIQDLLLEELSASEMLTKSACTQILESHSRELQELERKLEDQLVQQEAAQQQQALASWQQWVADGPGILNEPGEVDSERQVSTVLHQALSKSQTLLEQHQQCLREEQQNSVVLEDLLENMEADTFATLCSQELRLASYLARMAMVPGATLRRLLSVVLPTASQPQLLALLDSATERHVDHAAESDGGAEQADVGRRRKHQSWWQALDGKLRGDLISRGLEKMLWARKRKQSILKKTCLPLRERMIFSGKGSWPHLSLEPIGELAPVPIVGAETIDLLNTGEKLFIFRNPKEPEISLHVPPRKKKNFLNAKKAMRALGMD
UniProt Q86YN1, sequence (Q86YN1 whole entry, looked up): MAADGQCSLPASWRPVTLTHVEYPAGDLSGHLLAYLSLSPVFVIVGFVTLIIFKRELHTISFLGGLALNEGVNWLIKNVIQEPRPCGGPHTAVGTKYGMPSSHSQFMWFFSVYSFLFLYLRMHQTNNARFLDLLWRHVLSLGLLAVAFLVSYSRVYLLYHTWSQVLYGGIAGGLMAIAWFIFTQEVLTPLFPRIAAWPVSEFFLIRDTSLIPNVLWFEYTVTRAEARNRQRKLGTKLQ
UniProt Q9H773, sequence (Q9H773 whole entry, looked up): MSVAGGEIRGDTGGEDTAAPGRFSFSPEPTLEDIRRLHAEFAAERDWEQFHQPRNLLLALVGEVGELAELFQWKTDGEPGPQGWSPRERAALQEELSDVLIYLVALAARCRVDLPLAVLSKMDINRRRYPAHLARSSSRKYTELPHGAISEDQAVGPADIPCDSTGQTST
UniProt Q99848, sequence (Q99848 whole entry, looked up): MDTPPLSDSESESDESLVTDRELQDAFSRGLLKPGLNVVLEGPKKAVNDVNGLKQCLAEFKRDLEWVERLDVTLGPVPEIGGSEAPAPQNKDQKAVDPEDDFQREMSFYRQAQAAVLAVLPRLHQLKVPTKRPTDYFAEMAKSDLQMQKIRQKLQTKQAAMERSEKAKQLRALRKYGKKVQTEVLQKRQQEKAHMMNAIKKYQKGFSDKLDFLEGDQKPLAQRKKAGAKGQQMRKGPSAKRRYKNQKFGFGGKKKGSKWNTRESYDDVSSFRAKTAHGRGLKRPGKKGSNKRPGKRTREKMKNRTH
UniProt Q07973, sequence (Q07973 whole entry, looked up): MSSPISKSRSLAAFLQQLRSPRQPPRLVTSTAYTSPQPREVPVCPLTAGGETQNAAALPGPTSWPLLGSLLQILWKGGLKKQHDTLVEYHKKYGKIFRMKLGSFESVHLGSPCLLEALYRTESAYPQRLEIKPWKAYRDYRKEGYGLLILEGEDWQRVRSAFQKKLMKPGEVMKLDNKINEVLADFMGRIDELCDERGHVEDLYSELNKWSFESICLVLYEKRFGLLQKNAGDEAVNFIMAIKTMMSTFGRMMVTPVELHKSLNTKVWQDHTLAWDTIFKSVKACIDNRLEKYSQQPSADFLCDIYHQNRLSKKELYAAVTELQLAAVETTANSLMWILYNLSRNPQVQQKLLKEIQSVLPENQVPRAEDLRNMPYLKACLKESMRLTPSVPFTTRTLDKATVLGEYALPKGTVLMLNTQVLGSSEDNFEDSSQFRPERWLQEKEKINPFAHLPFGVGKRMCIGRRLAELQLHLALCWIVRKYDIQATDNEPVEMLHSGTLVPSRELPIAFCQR
UniProt Q9NSI2, sequence (Q9NSI2 whole entry, looked up): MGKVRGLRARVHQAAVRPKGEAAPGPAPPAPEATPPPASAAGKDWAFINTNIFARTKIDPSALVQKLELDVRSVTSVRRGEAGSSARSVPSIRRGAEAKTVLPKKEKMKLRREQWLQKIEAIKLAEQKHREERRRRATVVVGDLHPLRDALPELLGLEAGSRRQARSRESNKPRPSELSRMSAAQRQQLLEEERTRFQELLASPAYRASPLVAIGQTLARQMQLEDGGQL
UniProt Q8N5C7, sequence (Q8N5C7 whole entry, looked up): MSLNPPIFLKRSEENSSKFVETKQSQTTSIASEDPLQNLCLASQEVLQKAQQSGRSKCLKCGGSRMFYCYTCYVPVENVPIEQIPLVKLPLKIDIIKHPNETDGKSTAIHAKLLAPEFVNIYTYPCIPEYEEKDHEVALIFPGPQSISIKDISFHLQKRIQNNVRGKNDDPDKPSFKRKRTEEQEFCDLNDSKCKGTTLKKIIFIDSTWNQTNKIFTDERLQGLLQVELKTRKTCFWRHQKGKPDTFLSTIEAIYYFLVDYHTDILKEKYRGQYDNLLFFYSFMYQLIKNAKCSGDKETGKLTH
UniProt O60573, sequence (O60573 whole entry, looked up): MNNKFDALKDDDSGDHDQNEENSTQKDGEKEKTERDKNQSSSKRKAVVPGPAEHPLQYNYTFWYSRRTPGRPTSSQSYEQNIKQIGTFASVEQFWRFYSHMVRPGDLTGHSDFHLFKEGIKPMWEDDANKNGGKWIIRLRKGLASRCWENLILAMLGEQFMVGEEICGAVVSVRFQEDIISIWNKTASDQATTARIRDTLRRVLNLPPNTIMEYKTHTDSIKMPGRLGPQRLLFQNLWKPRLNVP
UniProt Q8TCE6, sequence (Q8TCE6 whole entry, looked up): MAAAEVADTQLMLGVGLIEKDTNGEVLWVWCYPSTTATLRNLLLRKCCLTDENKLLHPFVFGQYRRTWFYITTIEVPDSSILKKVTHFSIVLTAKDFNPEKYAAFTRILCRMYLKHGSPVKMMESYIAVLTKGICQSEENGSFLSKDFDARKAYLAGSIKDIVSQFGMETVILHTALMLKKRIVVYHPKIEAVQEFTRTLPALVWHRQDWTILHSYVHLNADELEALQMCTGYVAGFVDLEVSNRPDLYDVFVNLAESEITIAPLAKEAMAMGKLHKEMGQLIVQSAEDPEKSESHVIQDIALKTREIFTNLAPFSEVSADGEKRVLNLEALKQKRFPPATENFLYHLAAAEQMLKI

| Target | log2 fold change [1] | log2 fold change (volasertib) | log2 fold change [2] | log2 fold change (epoxomicin) | log2 fold change [3] | log2 fold change [4] | log2 fold change [5] | log2 fold change (rosiglitazone) | log2 fold change [6] | log2 fold change [7] | log2 fold change (saracatinib) | log2 fold change (sotrastaurin) | log2 fold change (alvocidib) | log2 fold change (Tubastatin A) | log2 fold change [8] | log2 fold change (defactinib) | log2 fold change (rucaparib) | log2 fold change [9] | log2 fold change (encorafenib) | log2 fold change [10] |
| --- | --- | --- | --- | --- | --- | --- | --- | --- | --- | --- | --- | --- | --- | --- | --- | --- | --- | --- | --- | --- |
| ESYT1 isoform 2 (UniProt Q9BSJ8) | 0.007 | -0.37 | 0.099 | 0.026 | -0.09 | 0 | 0.033 | 0.045 | 0.063 | 0.115 | -0.148 | -0.208 | -0.05 | 0.031 | -0.034 | -0.043 | 0.154 | 0.099 | 0.175 | -0.099 |
| EXOSC10 (UniProt Q01780) | -0.048 | 0.087 | – | -0.098 | -0.098 | -0.222 | -0.169 | -0.145 | 0.029 | -0.003 | -0.091 | 0.199 | 0.092 | 0.143 | -0.073 | 0.015 | 0.101 | 0.022 | -0.327 | 0.123 |
| CYP24A1 (UniProt Q07973) | 0.252 | 0.379 | -0.209 | – | -0.126 | 0.065 | -0.175 | -0.205 | 0.288 | 0.198 | -0.144 | – | – | 0.365 | -0.075 | 0.394 | 0.115 | 0.078 | 0.075 | 0.016 |
| FAM207A (UniProt Q9NSI2) | -0.085 | -0.165 | 0.044 | -0.024 | 0.025 | 0.023 | 0.05 | 0.146 | 0.168 | 0.418 (active) | 0.005 | -0.115 | – | 0.106 | 0.028 | 0 | 0.064 | 0.007 | 0.149 | 0.031 |
| DOLPP1 (UniProt Q86YN1) | -0.062 | -0.008 | -0.052 | – | -0.129 | – | 0.133 | -0.034 | – | – | – | – | -0.059 | -0.066 | 0.012 | -0.134 | 0.087 | – | -0.057 | 0.156 |
| EEF1A1 (UniProt P68104) | -0.19 | 0.098 | 0.131 | 0.148 | 0.021 | – | 0.165 | -0.326 | -0.121 | – | 0.093 | -0.082 | -0.885 (active) | -0.096 | 0.007 | -0.079 | 0.146 | 0.102 | -0.009 | -0.059 |
| EBNA1BP2 (UniProt Q99848) | 0.167 | 0.351 | 0.021 | -0.343 | -0.059 | 0.132 | -0.106 | -0.25 | 0.379 | 0.197 | -0.081 | -0.138 | 0.165 | 0.34 | -0.047 | 0.512 | 0.23 | 0.142 | 0.13 | 0.086 |
| ESS2 (UniProt Q96DF8) | -0.025 | -0.245 (active) | -0.077 | -0.012 | 0.026 | 0.036 | -0.032 | -0.008 | 0.024 | -0.012 | 0.041 | -0.025 | 0.113 | -0.055 | -0.038 | 0 | -0.013 | -0.142 | -0.012 | 0.01 |
| DTWD1 (UniProt Q8N5C7) | -0.081 | -0.196 | -0.07 | -0.054 | 0.018 | -0.033 | 0.036 | 0.057 | -0.046 | 0.089 | 0.007 | -0.02 | -0.122 | -0.014 | 0.007 | -0.03 | 0.011 | 0.152 | 0.051 | -0.143 |
| EIF2AK3 (UniProt Q9NZJ5) | 0.322 | -0.114 | 0.357 | 0.033 | -0.295 | 0.106 | – | -0.308 | 0.14 | -0.017 | -0.019 | – | 0.045 | 0.039 | 0.183 | – | -0.125 | 0.082 | -0.216 | – |
| EIF4E2 (UniProt O60573) | -0.202 | -0.381 (active) | 0.124 | 0.018 | -0.053 | – | 0.063 | 0.035 | -0.034 | – | -0.229 | -0.288 | -0.052 | 0.07 | -0.026 | -0.001 | 0.126 | 0.008 | -0.013 | -0.013 |
| DENND10 (UniProt Q8TCE6) | -0.041 | -0.241 | 0.121 | -0.041 | -0.048 | – | 0.076 | 0.007 | -0.031 | – | 0.035 | 0.015 | 0 | 0.007 | -0.039 | -0.058 | -0.065 | -0.035 | 0.008 | -0.048 |
| EVC2 (UniProt Q86UK5) | -0.133 | -0.003 | 0.078 | 0.097 | -0.038 | -0.037 | -0.087 | 0.128 | 0.034 | -0.293 | -0.151 | 0.067 | 0.031 | -0.033 | -0.035 | -0.065 | 0.065 | 0.035 | 0.002 | 0.073 |
| DCTPP1 (UniProt Q9H773) | 0.007 | -0.016 | -0.059 | 0.062 | -0.012 | -0.032 | -0.012 | 0.012 | -0.048 | 0.201 | 0.012 | 0.031 | -0.033 | 0.031 | -0.075 | -0.008 | -0.011 | -0.022 | -0.072 | 0.002 |
| DNAJC24 (UniProt Q6P3W2) | -0.318 | -0.244 | 0.029 | 0.034 | 0.049 | – | -0.027 | -0.01 | -0.284 | – | 0.185 | -0.081 | -0.038 | -0.094 | -0.033 | 0.116 | 0.059 | -0.351 (active) | 0.038 | 0.099 |
| CTNNBL1 (UniProt Q8WYA6) | -0.362 | -1.24 (active) | – | – | – | – | 0.012 | 0.072 | – | – | – | – | – | – | – | -0.513 | 0.137 | – | 0.121 | -0.19 |
